ZTA counter: blocks Epstein-Barr virus ZTA, an EBNA-1 counter-screen | P03206 | ZTA-DNA binding, fluorescence polarization | inhibition, % at 11 µM | actives 0.15% (n = 320,000) | AID 2234; in the data active = inhibition above about 33%
EBNA-1 inh: blocks EBNA-1 binding to DNA; EBNA-1 DNA binding, fluorescence polarization; inhibition, % at 14.8 µM; actives 0.34% (n = 300,000); AID 1950; in the data active = inhibition above about 28%
NR1D1 modulator: Rev-erb alpha (human) modulation; actives 0.79% (n = 370,000); AID 1259318; P20393; activity, % at 10 µM; Rev-erbα–FITC-DNA binding, fluorescence polarization, 90 min;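 active = activity above about 14%, limit read from the data; passing the limit was not always enough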;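 also: 0% = DMSO wells with 35 nM protein and 100% = DMSO wells with 750 nM protein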
aDG glyco act: increases alpha dystroglycan glycosylation. Pro5-aDG cells, alpha-DG glycosylation AlphaScreen (IIH6); 0% Pro5, 100% B10-LARGE cell signal. activation, % at 10 µM. actives 0.22% (n = 360,000). AID 624168;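 active = activation of at least 8% versus controls, or a plate z-score of at least 8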;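 also: Pro5 are CHO cells carrying HIG-tagged alpha-DG that lacks glycosylation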
PG9 binder: binds the HIV-1 gp120 antibody PG9. inhibition, % at 6.7 µM. TR-FRET gp120-PG9 antibody binding. actives 0.43% (n = 360,000); in the data active = inhibition above about 8.5%
p47phox inh: blocks human p47phox regulatory protein of NADPH oxidases | P14598 | p47phox/p22phox peptide binding, fluorescence polarization, 2 h | inhibition, % at 24.7 µM | actives 0.53% (n = 220,000) | AID 1274;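 active = inhibition above about 30%, limit read from the data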;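 also: 0% = p47phox with labelled peptide and 100% = labelled peptide alone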
Target sequence (P14598 whole entry, looked up): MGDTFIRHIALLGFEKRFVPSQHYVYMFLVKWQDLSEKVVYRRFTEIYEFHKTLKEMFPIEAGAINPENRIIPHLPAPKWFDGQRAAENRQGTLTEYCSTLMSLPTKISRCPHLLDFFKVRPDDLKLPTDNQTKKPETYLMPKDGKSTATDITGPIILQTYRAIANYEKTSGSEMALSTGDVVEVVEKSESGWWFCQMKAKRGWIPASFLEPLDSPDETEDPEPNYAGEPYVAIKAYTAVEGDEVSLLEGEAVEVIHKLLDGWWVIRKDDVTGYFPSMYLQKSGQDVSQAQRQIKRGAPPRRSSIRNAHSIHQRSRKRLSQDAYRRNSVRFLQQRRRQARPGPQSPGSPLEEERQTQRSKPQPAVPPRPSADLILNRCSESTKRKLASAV
PG9 bind confirm: PG9 antibody binding, confirmed; shares compounds with PG9 binder; actives 90% (n = 1,500); TR-FRET PG9 antibody binding, biochemical; inhibition, % at 6.7 µM; AID 651571; in the data active = inhibition above about 9%
PGV04 counter: binds control antibody PGV04 in PG9 binder counter-screen; AID 651604; TR-FRET PGV04 antibody-gp120 binding, biochemical; shares compounds with PG9 binder; actives 95% (n = 1,500); inhibition, % at 6.7 µM; in the data active = inhibition above about 9.5%
PG9 bind DR: small molecules binding HIV-1 gp120 antibody PG9 | shares compounds with PG9 binder | TR-FRET PG9 antibody-gp120 binding inhibition | IC50, µM | 95 tested, under 10 active | AID 651848; in the data active = IC50 below about 10 µM
PGV04 DR counter: PGV04 binding, dose response counter-screen; AID 651937; actives 20% (n = 95); shares compounds with PG9 binder; IC50, µM; TR-FRET binding to control antibody PGV04
PG126 DR counter: PG126 binding, dose response counter-screen | shares compounds with PG9 binder | TR-FRET binding to antibody PG126, counterscreen | IC50, µM | actives 20% (n = 95) | AID 651939
NR1D1 mod conf: confirmation of modulators of human Rev-erb alpha DNA binding. shares compounds with NR1D1 modulator. Rev-erb alpha FITC-DNA binding, fluorescence polarization, 90 min. activation, % at 25 µM. actives 61% (n = 3,000). AID 1259319;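 active = activation at or above a set limit, or at least 3 SD above the negative control mean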;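 also: 0% = 35 nM protein with DMSO and 100% = 750 nM protein high control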
RORg DNA counter: counter-screen for Rev-erb alpha modulators: RORgamma DNA binding | shares compounds with NR1D1 modulator | purified RORgamma protein-FITC-DNA binding, fluorescence polarization | IC50, µM | actives 8% (n = 910) | AID 1259320;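 active = Compounds whose fitted half-maximal concentration for disrupting protein-DNA binding is below 10 micromolar; the record names Rev-erb in its text, so the target is in doubt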
Numbers without * were called inactive. Shown are actives, neighbours in structure and some others; about 1.9% of the full set was active somewhere. Rule as the data show it, unless noted: active = IC50 below about 9 µM; inactive = the rest.

`COc1ccc(/C=C2/SC(=O)N(CCC(=O)Nc3ccc(C)cc3)C2=O)cc1OC` gave ZTA counter -6, EBNA-1 inh -4, NR1D1 modulator 30*, PG9 binder -1, p47phox inh -3 and NR1D1 mod conf 25*.
`Cc1ccccc1NC(=O)CSc1nc(COc2ccccc2)nc2ccccc12` gave ZTA counter -3, EBNA-1 inh 9, NR1D1 modulator -2, aDG glyco act 0, PG9 binder 2 and p47phox inh 1.
COC(=O)Cn1c(=NC(=O)c2ccc(OC)cc2)sc2cc(OC)ccc21 was read as ZTA counter 9, EBNA-1 inh 3, NR1D1 modulator 34*, aDG glyco act 0, PG9 binder 64*, p47phox inh -6, PG9 bind confirm 49*, PGV04 counter 60* and NR1D1 mod conf -3.
`Fc1ccc(CNn2cnnc2SCc2ccc(F)cc2)cc1` gave ZTA counter -11, EBNA-1 inh -8, NR1D1 modulator -1, aDG glyco act 0, PG9 binder 1 and p47phox inh -15.
`COc1cc(C(=O)Nc2cc(Cl)ccc2-n2cncn2)ccc1OC(F)F` gave ZTA counter -2, EBNA-1 inh -12, NR1D1 modulator 31*, aDG glyco act 0, PG9 binder 10*, PG9 bind confirm 23*, PGV04 counter 38* and NR1D1 mod conf 16.
For CCOc1cccc2cc(C(N)=O)c(=N)oc12 the results were NR1D1 modulator -6, aDG glyco act 0, PG9 binder 0 and p47phox inh 1.
Screening c1ccc2nc(-c3ccc(N4CCOCC4)cc3)ccc2c1 returned ZTA counter 6, EBNA-1 inh 13, NR1D1 modulator 90*, aDG glyco act 0, PG9 binder 39*, p47phox inh -11, PG9 bind confirm 45*, PGV04 counter 42*, PG9 bind DR >67, PGV04 DR counter 3.7*, PG126 DR counter 4.2*, NR1D1 mod conf 64* and RORg DNA counter >40.
For Fc1ccc(-c2n[nH]c(=S)n2N=Cc2ccc(-c3ccccc3)cc2)cc1 the results were NR1D1 modulator -7.
COc1cccc(CN[C@@H]2CC[C@@]34CCCN3C(=O)CCC[C@H]4C2)c1 was read as NR1D1 modulator -3.
For COc1cc(C(=O)Nc2nc(-c3cc(C)ccc3C)c(C)s2)ccc1OCC(=O)Nc1ccc(F)cc1 the results were ZTA counter -1, EBNA-1 inh 11, NR1D1 modulator 71*, aDG glyco act 0, PG9 binder 0, p47phox inh -8, NR1D1 mod conf 49* and RORg DNA counter >40.
`Cc1ccc(CNC(=O)c2cc3c(C)nc4ccccc4c3o2)cc1` gave ZTA counter 14, EBNA-1 inh 0, NR1D1 modulator -5, aDG glyco act 1, PG9 binder 0 and p47phox inh 9.
`O=C(CCc1ccccc1)N[C@H]1[C@H](OCc2ccccc2)CCC[C@@]12C(=O)N(Cc1ccccc1)c1ccc(-c3ccsc3)cc12` gave NR1D1 modulator -7.
Screening COc1ccc(C(CC(=O)O)NC(C)=O)cc1OC (stereo not given) returned ZTA counter 11, EBNA-1 inh -3, NR1D1 modulator 5, aDG glyco act 1, PG9 binder -2 and p47phox inh -3.
Screening O=C(NCCCN1CCN(c2ccc(F)cc2)CC1)NCc1ccccc1 returned NR1D1 modulator -3.
`CCCc1nc(SCC(=O)Nc2nnc(CC)s2)c2c(C)c(C)sc2n1` gave ZTA counter 11, EBNA-1 inh 5, NR1D1 modulator 26*, aDG glyco act 1, PG9 binder 12*, p47phox inh -12, PG9 bind confirm 18*, PGV04 counter 16*, PG9 bind DR >67, PGV04 DR counter inactive, PG126 DR counter inactive and NR1D1 mod conf 15.
`Cc1ccccc1N(C(=O)c1snc(C(N)=O)c1N)C(C(=O)NCc1ccccc1)c1ccc(O)cc1` (stereo not given) gave ZTA counter 16, EBNA-1 inh 9, NR1D1 modulator 19*, aDG glyco act 0, PG9 binder 30*, PG9 bind confirm 31*, PGV04 counter 45* and NR1D1 mod conf -6.
Screening COC(=O)[C@H]1C[C@@]2(C)c3ccccc3N(S(=O)(=O)c3ccccc3)[C@H]2N1 returned NR1D1 modulator -2.
For O=C(Cn1c(=O)c2cccn2c2ccccc21)NCCc1ccc(Cl)cc1 the results were ZTA counter 3, EBNA-1 inh 2, NR1D1 modulator 66*, aDG glyco act 0, PG9 binder 36*, PG9 bind confirm 40*, PGV04 counter 43* and NR1D1 mod conf 27*.
`COC(=O)[C@]12C[C@H](CC(=O)NCCCN3CCCC3=O)C(=O)N(CCc3ccc(OC)c(OC)c3)C1=C[C@H](C1CCCC1)O[C@@H]2C` gave NR1D1 modulator 10.
`O=C(Nc1ccc(F)cc1F)c1cc2ncc(Br)cn2n1` gave NR1D1 modulator 0, PG9 binder 0 and p47phox inh -13.
COc1cccc(OCc2nc3ncc(Br)cc3[nH]2)c1 was read as ZTA counter 3, EBNA-1 inh 5, NR1D1 modulator 26*, aDG glyco act 0, PG9 binder 51*, p47phox inh -19, PG9 bind confirm 52*, PGV04 counter 64* and NR1D1 mod conf 17*.
`COc1ccc(-c2cc(C(F)(F)F)c(C#N)c(SCC(=O)Nc3nc(C)co3)n2)cc1` gave ZTA counter 3, EBNA-1 inh 15, NR1D1 modulator 47*, aDG glyco act 0, p47phox inh 11, NR1D1 mod conf 43* and RORg DNA counter >40.
COc1ccc(-c2nnc(NC(=O)c3cccs3)s2)c(OC)c1 was read as ZTA counter 4, EBNA-1 inh 14, NR1D1 modulator 3, aDG glyco act 0, PG9 binder 0 and p47phox inh -5.
COCCCNC(=O)C[C@H]1C[C@@]2(C(=O)OC)C(=C[C@H](COCc3ccccc3)O[C@@H]2C)N(Cc2ccccc2)C1=O was read as NR1D1 modulator 3.

Compound activity as filed in PubChem.
